Experimental data reported in the supplement of paper PMC13380429.

Test system: Vero E6 infected with SARS-CoV-2
Test: inhibition of SARS-CoV-2 cytopathic effect; higher = more antiviral protection, active = above 15
Conditions: 48 h

Measured: inhibition of SARS-CoV-2 cytopathic effect

CC1CCc2c(N3CCC(O)CC3)c(F)cc3c(=O)c(C(=O)O)cn1c23 (stereo not given) [nadifloxacin]
inactive: 1 nM 3.29% | 8.33 nM 1.42% | 100 nM 0.26% | 833.33 nM 3.52% | 10000 nM 2.69%

Cc1cc2c(F)c(Oc3ncnn4cc(OC[C@@H](C)OC(=O)[C@H](C)N)c(C)c34)ccc2[nH]1 [brivanib-alaninate]
inactive: 1 nM -0.11% | 8.33 nM 4.65% | 100 nM 1.96% | 833.33 nM -0.19% | 10000 nM -7.17%

CC[C@H]1OC(=O)[C@H](C)[C@@H](O[C@H]2C[C@@](C)(OC)[C@@H](O)[C@H](C)O2)[C@H](C)[C@@H](O[C@@H]2O[C@H](C)C[C@H](N(C)C)[C@H]2O)[C@](C)(OC)C[C@@H](C)C(=O)[C@H](C)[C@@H](O)[C@]1(C)O [clarithromycin]
inactive: 1 nM -4.37% | 8.33 nM -0.55% | 100 nM 2.36% | 833.33 nM 1.42% | 10000 nM -3%

CCOC(=O)C1=C(C)NC(c2ccccc2)=C(C(=O)OCc2ccc([N+](=O)[O-])cc2)[C@@H]1C#Cc1ccccc1
inactive: 1 nM 2.05% | 8.33 nM -1.34% | 100 nM 0.42% | 833.33 nM 1.51% | 10000 nM 3.9%

C[C@]12CC[C@H]3[C@@H](CCC4=CC(=O)CC[C@@]43C)[C@@H]1CC[C@@H]2O
inactive: 1 nM 0.04% | 8.33 nM 2.66% | 100 nM 3.91% | 833.33 nM -1.25% | 10000 nM -0.6%

CN1C(=O)c2c(nn(Cc3ccc(-c4cccc(F)n4)cc3)c2Nc2ccccc2)N2C1=N[C@@H]1CCC[C@@H]12
inactive: 1 nM 0.59% | 8.33 nM 1.65% | 100 nM 2.18% | 833.33 nM 3.15% | 10000 nM 0.62%

CNC(=O)CN1CCC(Oc2cc3c(Nc4cccc(Cl)c4F)ncnc3cc2OC)CC1
inactive: 1 nM -0.01% | 8.33 nM 0.66% | 100 nM -6.91% | 833.33 nM -7.8% | 10000 nM -13.6%

N#Cc1c(N)nc(SCc2csc(-c3ccc(Cl)cc3)n2)c(C#N)c1-c1ccc(OCCO)cc1 [capadenoson]
inactive: 1 nM 0.18% | 8.33 nM -0.34% | 100 nM -1.11% | 833.33 nM -2.63% | 10000 nM -3.59%

COc1cccc(-n2nc(C(=O)O)cc2-c2ccc(C3CCCCC3)c(Cl)c2)c1
inactive: 1 nM 0.77% | 8.33 nM 1.66% | 100 nM 2.64% | 833.33 nM 1.95% | 10000 nM 6.19%

N=C(N)SCCc1ccc(OCc2ccc([N+](=O)[O-])cc2)cc1
inactive: 1 nM 1.92% | 8.33 nM -1.12% | 100 nM -0.47% | 833.33 nM -2.92% | 10000 nM -4.41%

C[C@@H]1CN(Cc2ccc(F)cc2)[C@@H](C)CN1C(=O)c1cc2c(C(=O)C(=O)N(C)C)cn(C)c2cc1Cl [talmapimod]
inactive: 1 nM -1.36% | 8.33 nM -0.66% | 100 nM -2.57% | 833.33 nM -0.03% | 10000 nM -1.11%

C[N+]1(C)CCCC(OC(=O)C(O)(c2ccccc2)c2ccccc2)C1 (stereo not given) [mepenzolate]
inactive: 1 nM -0.21% | 8.33 nM -0.16% | 100 nM -3.53% | 833.33 nM 0.26% | 10000 nM 0.49%

O=C(O)C[C@H](O)C(=O)O [malic-acid]
inactive: 1 nM -0.21% | 8.33 nM -2.53% | 100 nM -1.2% | 833.33 nM 3.51% | 10000 nM 1.76%

C=C(NC(=O)C(=C)NC(=O)c1csc(C2=N[C@@H]3c4csc(n4)[C@H]4NC(=O)c5csc(n5)[C@H]([C@](C)(O)[C@@H](C)O)NC(=O)[C@H]5CSC(=N5)/C(=C/C)NC(=O)[C@H]([C@@H](C)O)NC(=O)c5csc(n5)[C@]3(CC2)NC(=O)[C@H](C)NC(=O)C(=C)NC(=O)[C@H](C)NC(=O)[C@H]([C@@H](C)CC)N[C@@H]2C=Cc3c([C@H](C)O)cc(nc3[C@H]2O)C(=O)O[C@@H]4C)n1)C(N)=O [thiostrepton]
inactive: 1 nM -2.64% | 8.33 nM -1.12% | 100 nM -4.03% | 833.33 nM 1.58% | 10000 nM 7.51%

CCC[C@H](N[C@@H](C)C(=O)N1[C@H](C(=O)O)C[C@@H]2CCCC[C@@H]21)C(=O)OCC [perindopril]
inactive: 1 nM -0.73% | 8.33 nM 1.32% | 100 nM -0.77% | 833.33 nM 0.99% | 10000 nM 0.19%
